High-throughput results from PubChem BioAssay.
Sfp inh: blocks B. subtilis Sfp PPTase activity; Biochemical Sfp PPTase activity, qHTS; Potency, µM, for inactives: largest response in the series, negative = inhibition, actives largely listed as inhibitors; Q9F4F7; 3.5% of 310,000 active;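 further: the enzyme is Sfp with the accession as filed and its product quenches rhodamine fluorescence; 0% = enzyme reaction without inhibitor and -100% = no enzyme wells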
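Fluorescence-quenching assay: 15 nM Sfp-PPTase preincubated 15 min at room temperature with compound, then 5 uM rhodamine-CoA and 12.5 uM BHQ-2-labelled YbbR peptide added. Fluorescence (ex 525/em 598 nm) read at start and after 30 min; difference gives rate.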
TrxR1 substrate: rat thioredoxin reductase 1 substrate activity; O89049; purified TrxR1 substrate turnover, NADPH consumption readout; Potency, µM (highest dose often 114 µM), for the others: top-dose activity change, negative = substrate turnover; 0.01% of 390,000 active; AID 588456; further: nearly all actives have a fitted effect of over 50% in size
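Rat TrxR1, dispensed at 90 nM, was prereduced with 400 uM NADPH (final) for 5 min at ~22 deg C, then incubated with compound 15 min before 400 uM selenite. A first-read NADPH fluorescence drop versus no-compound background flagged substrates.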
VDR inhibitor: vitamin D3 receptor (human) inhibition | P11473 | VDR-SRC2-3 peptide fluorescence polarization, 2 h | Potency, µM, for the others: max response, negative = inhibition, most hits filed as inhibitors | 0.93% of 400,000 active | AID 504847
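FP read-out; VDR + SRC2-3 coactivator peptide; 23 nl compound by pintool; 2 h RT incubation; reagents held at 4 deg C, protected from light.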
PLK1 PBD inh: inhibitors of human PLK1 polo-box domain binding. Potency, µM, without a hit: max response, negative = inhibition, usual class: inhibitors. 2.8% of 360,000 active. Plk1 PBD binding of FITC phosphopeptide, fluorescence polarization. AID 720504. P53350; further: series mostly up to about 57 µM; nearly all actives have a fitted effect of over 65% in size
Target sequence (P53350 whole entry, looked up, the tested form may be a part): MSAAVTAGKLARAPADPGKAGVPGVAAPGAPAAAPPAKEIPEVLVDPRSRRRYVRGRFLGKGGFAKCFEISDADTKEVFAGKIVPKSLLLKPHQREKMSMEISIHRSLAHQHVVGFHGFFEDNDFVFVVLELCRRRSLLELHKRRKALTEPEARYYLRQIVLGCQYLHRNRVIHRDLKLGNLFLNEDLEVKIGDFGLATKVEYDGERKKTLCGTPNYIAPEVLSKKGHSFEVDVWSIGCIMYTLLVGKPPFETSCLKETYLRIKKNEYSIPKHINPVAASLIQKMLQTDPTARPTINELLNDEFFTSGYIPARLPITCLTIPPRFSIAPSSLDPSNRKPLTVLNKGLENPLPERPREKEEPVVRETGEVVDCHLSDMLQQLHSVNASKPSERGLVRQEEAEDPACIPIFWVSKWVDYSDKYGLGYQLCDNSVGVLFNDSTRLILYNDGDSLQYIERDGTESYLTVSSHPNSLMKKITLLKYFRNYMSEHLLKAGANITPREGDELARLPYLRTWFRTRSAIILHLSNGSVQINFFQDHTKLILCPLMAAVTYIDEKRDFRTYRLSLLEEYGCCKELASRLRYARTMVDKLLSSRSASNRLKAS
TrxR1 inh: rat TrxR1 inhibition | O89049 | recombinant rTrxR1, NADPH fluorescence consumption, selenite substrate | Potency, µM (series often up to 114 µM), inactives show top-dose activity change, negative = inhibition, most hits filed as inhibitors | AID 588453 | 1% of 390,000 active; further: nearly all actives have a fitted effect of over 65% in size
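Rat TrxR1 (90 nM in the dispensed reagent) was pre-reduced with 400 uM NADPH for 5 min at room temperature, then incubated with compound for 15 min. After 400 uM selenite was added, NADPH fluorescence (Ex 340/Em 450 nm) was followed for 8 min.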
IDH1 R132H inh: human IDH1 R132H inhibition; O75874; IDH1-R132H enzyme, NADPH consumption, diaphorase/resazurin fluorescence; Potency, µM (highest dose often 76.6 µM), for the others: at the top dose activity change, negative = inhibition, hits mostly inhibitors; 0.093% of 390,000 active; AID 602179; further: nearly all actives have a fitted effect of over 65% in size
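IDH1-R132H (0.5 ug/mL dispensed) in pH 7.5 Tris buffer was preincubated 30 min with compound, then given a substrate mix of 0.016 mM NADPH and 2 mM alpha-KG for 80 min at room temperature; remaining NADPH was read by diaphorase/resazurin fluorescence.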
* = called active by the depositor; ? = inconclusive; · = no result shown; [ ] = another dose, or the depositor's remark. Sampled rows, rich in hits. Any-hit rate of the full collection: about 5.2%. The call rests on the fitted dose curve; in most records, active means well fitted curve in the direction sought with a large enough effect; inconclusive means small, poorly fitted or top-dose-only effect, or another doubt; inactive means no such curve, though single readings can be large; an effect the other way counts as inactive or inconclusive. Unless noted, on the % scale 0 is the no-effect control and ±100 the full control effect; potency means the concentration at half of the fitted maximal effect.

SMILES	Sfp inh	TrxR1 substrate	VDR inhibitor	PLK1 PBD inh	TrxR1 inh	IDH1 R132H inh
COc1ccc(C2C(C#N)=C(N)N(c3cccnc3)C3=C2C(=O)CC(C)(C)C3)cc1OC (configuration not stated)	-6.6%	-5.5%	9.6%	-19.3%	17.8µM*	6.8%
Nc1c(-c2ccccc2)nc2ncccn12	·	·	·	-13.2%	·	·
O=C(O)CCc1nc(-c2ccccc2)c(-c2ccccc2)o1	31.2%	16.1%[57.1 µM]	-18.8%	·	16.5%[57.1 µM]	·
COc1ccc(Br)cc1Cn1nnc(C(=O)Nc2cccc(SC)c2)c1N	·	-0.4%	-11.9%	·	6.3%	-3.3%
CS(=O)(=O)N(CC(=O)NC1CCCCC1)Cc1ccc(F)cc1	15.9%	-17.1%[57.1 µM]	2.1%	-15.8%	37.1%[57.1 µM]	7.1%
COC(=O)C1=C[C@@H](C(=O)OC)C2C3=C(C(=O)C24CCCCC4)[C@H](C)n2c(=O)n(-c4ccccc4)c(=O)n2[C@@H]3C1 (some centres not stated)	18.5%	1.2%	10.5%	3.0%	16.1%	-0.2%[38.3 µM]
CC(C)c1ccc(C2NC(C(=O)O)CS2)cc1 (configuration not stated)	50.1µM*	-1.0%	5.6%	-9.2%	45.5%	4.0%
CCOc1ccc(N2C(=O)CC(N3CCN(c4ccccc4OC)CC3)C2=O)cc1 (configuration not stated)	8.4%	-3.6%	-31.1%	-7.4%	7.6%	-5.6%
COc1ccc2c(c1)OC/C(=C\c1ccc(OC)c(O)c1)C2=O	-38.0%	·	20µM*	·	·	·
O=S(=O)(Nc1ccc2nc(-c3ccc(Br)o3)[nH]c2c1)c1ccccc1	50.1µM*	·	·	·	·	·
CC(C)COC(=O)C(C)Nc1n[nH]c(=S)[nH]c1=O (configuration not stated)	21.9%	-11.6%[57.1 µM]	14.2%	?	-25.4%[57.1 µM]	0.0%
Cc1ccc(-c2c[nH]c(=S)n2-c2ccccc2F)cc1	-23.0%	-3.1%[57.1 µM]	?	-26.6%	-5.7%[57.1 µM]	8.8%
CCc1ccccc1NC1=NCC(=O)N1C1CCCC1	10.7%	-4.3%	-27.5%	29.9µM*	6.0%	-2.9%
Cn1cccc1C1CCCN1CC(=O)Nc1ccc(C(N)=O)cc1 (configuration not stated)	·	-0.2%	1.4%	-1.7%	-22.4%	-3.0%
Nc1ncnc2c1ncn2[C@@H]1O[C@H](C(=O)N2CCN(CC(=O)Nc3cccc4c3CNC4=O)CC2)[C@@H](O)[C@H]1O	?	·	-8.1%	·	·	·
CCc1cccc(CC)c1NC(=O)CCS(=O)(=O)c1ccc(Br)s1	·	2.0%	-0.8%	·	0.2%	13.1%
COc1cc(C2c3c(-c4cc(C)ccc4O)n[nH]c3C(=O)N2Cc2ccco2)cc(OC)c1OC (configuration not stated)	·	-6.8%	19.5%	·	10.8%	-5.2%
COc1ccc(-n2c(C)c3c(OC)cccc(=O)c3c2C)cc1	-17.9%	-5.3%	-0.8%	-0.3%	-13.0%	4.2%
COc1cc(OC)c(OC)cc1CNCCCSc1nnnn1C	·	0.3%	8.1%	·	17.4%	-16.2%
COc1ccc2cc(CN(CCc3ccccc3)Cc3nnnn3Cc3ccco3)c(=O)[nH]c2c1	-26.1%	9.8%	-12.9%	-21.1%	?	-0.2%
COC(=O)CSc1nnc(-c2ccccc2OC)n1-c1ccc(C)cc1	9.2%	-1.2%	-7.4%	26.7µM*	3.5%	2.2%
Cc1cccc2c1-c1sc(C(=O)N(C)c3cccc(Cl)c3)cc1CO2	·	16.7%	-12.1%	·	40.2%	0.0%
COc1cc(C(C)=O)ccc1OCc1cn(CC(=O)c2ccc(O)cc2)nn1	·	3.0%	89.1µM*	23.8µM*	-12.1%	-9.9%
CC(C)CCCN1C(Nc2ccccc2)=NC[C@@H]1C	11.0%	2.5%	-9.5%	-6.9%	13.6%	-1.5%
COc1ccc(C(C(=O)NC2CCCCC2)N(C(=O)Cc2c[nH]c3ccccc23)c2ccccc2C)cc1OC (configuration not stated)	6.9%	-6.5%[57.1 µM]	1.2%	-15.4%	18.6%[57.1 µM]	-0.8%
SMILES	Sfp inh	TrxR1 substrate	VDR inhibitor	PLK1 PBD inh	TrxR1 inh	IDH1 R132H inh
CCOC(=O)c1c(NC(=O)COC(=O)c2ccncc2)sc(C)c1C	79.4µM*	-6.4%[57.1 µM]	-4.2%	-15.8%	3.9%[57.1 µM]	-11.5%
Cc1ccc(Sc2c(C)nn(C(C)(C)C)c2OC(=O)CC(C)C)cc1	·	-5.9%	-5.7%	·	30.6%	-7.9%
COc1ccc(NC(=O)C(c2ccc(OC)cc2)N(C)C(=O)CC2NC(=O)NC2=O)cc1 (configuration not stated)	3.5%	1.9%	-1.9%	6.5%	1.1%	4.9%
Cc1ccc(S(=O)(=O)N2C[C@H]3[C@H]4C(=O)N(c5ccccc5)C(=O)[C@H]4C[C@H](OC(=O)Nc4c(C)noc4C)[C@@]3(O)C2)cc1	·	·	·	?	·	-4.0%
CCOC(=O)c1sc(N2N=C(C)/C(=C\c3ccc(OCC(=O)OC)cc3)C2=O)nc1C	-14.1%	-8.0%	?	13.4µM*	-32.7%	1.6%
CCOC(=O)C(=Cc1ccc(Br)cc1)C(=O)OCC	?	-1.4%	10µM*	16.8µM*	25.1µM*	-0.9%
COc1ccccc1C(=O)n1nc(-c2ccco2)nc1SC	-17.8%	1.5%	-8.7%	10.6µM*	?	16.2%
CC1CCN(C(=O)CCC(=O)Nc2ccc([N+](=O)[O-])cc2)CC1	·	·	·	-9.6%	·	4.7%
Cc1cc(O)c(C=O)c2c1C(=O)Oc1c(C)c(O)c3c(c1O2)C(O)OC3=O (configuration not stated)	-67.0%	·	6.31µM*	·	·	·
O=C(CNC(=O)c1ccc(Br)o1)NCc1ccc(Cl)cc1Cl	10.0%	0.7%	-16.1%	1.4%	13.8%	0.8%
CNC(=S)N1CCC(C(=O)c2ccc(Cl)cc2)CC1	·	·	·	0.6%	·	13.6%
CSc1nc(SCC(=O)O)c2sc3nc(-c4ccccc4)c4c(c3c2n1)CCC4	-16.4%	-6.1%	-11.5%	11.9µM*	?	-3.0%
Cc1cc(/C=C(\C#N)C(=O)NCc2cccs2)c(C)n1-c1ccccc1F	7.9%	-1.9%[11.4 µM]	-18.5%	26.7µM*	-3.5%[11.4 µM]	-0.3%
CCC(C)NC(=O)CN1C(=O)CSc2ccc(S(=O)(=O)N3CCCC3)cc21 (configuration not stated)	14.6%	9.0%[57.1 µM]	-8.9%	-14.7%	23.7%[57.1 µM]	1.5%
Cc1ccc(C2C(C#N)=C(N)Oc3n[nH]c(-c4ccccc4)c32)o1 (configuration not stated)	?	4.5%[57.1 µM]	25.1µM*	3.36µM*	-39.9%	3.4%
CC1(C)CC(=O)C(C(=O)c2ccccc2)C(=O)C1	20.2%	9.4%[57.1 µM]	-3.8%	-7.6%	11.7%[57.1 µM]	14.4%
O=S(=O)(NNc1nccc(C(F)(F)F)n1)c1cccc(Cl)c1Cl	35.5µM*	0.4%	5.3%	0.0%	19.2%	4.1%
CC(=O)c1cccc(Nc2nc(-c3sc(N)nc3C)cs2)c1	-6.6%	-0.6%[57.1 µM]	?	21.2µM*	-13.4%[57.1 µM]	-0.3%
COc1ccc(NC2=CC(c3ccc(OC)cc3)N(c3ccc(OC)cc3)C2=O)cc1 (configuration not stated)	-10.7%	1.0%	-27.1%	23.8µM*	?	-3.7%
Clc1cccc[n+]1CCCCCC[n+]1ccccc1Cl	·	-8.2%	·	·	56.2µM*	·
O=C(O)c1ccc(CSc2nc(-c3ccccc3)cc(C(F)(F)F)n2)cc1	-4.3%	-8.8%	?	?	-10.8%	-4.2%
CSc1ccc(-c2sc(Nc3ccccc3)n[n+]2-c2ccccc2)cc1	?	-4.3%	-11.8%	23.8µM*	-2.0%	-0.7%
CC1=CC(C)(C)Nc2ccc(Cc3ccc4c(c3)C(C)=CC(C)(C)N4)cc21	-2.7%	51.3%[57.1 µM]	-20.0%	-7.2%	26.1%[57.1 µM]	-0.1%
Nc1nc(SCC(=O)c2cccc([N+](=O)[O-])c2)n[nH]1	?	-3.9%	?	?	-24.4%	-1.3%
Cc1ccccc1OCc1ccc(-c2nc(C#N)c(N3CCC(C(N)=O)CC3)o2)o1	·	35.6%	3.1%	·	23.4%	52.4%
CC(=O)Nc1sc(N/N=C\c2ccco2)nc1-c1cccs1	17.8µM*	-14.8%	?	?	?	-1.5%
